Screens: PubChem BioAssay, National Center for Advancing Translational Sciences (NCATS)
Tb PYK inh = T. brucei pyruvate kinase inhibition | Potency, µM (series often up to 76.8 µM), for the others: top-dose activity, negative = inhibition, actives largely listed as inhibitors | TbPYK enzyme, Kinase-Glo Plus ATP luminescence, 45 min | 410,000 tested, 0.12% active | Q57TT1; further: potency means the concentration at half of the fitted maximal effect; nearly all actives have a fitted effect of over 50% in size
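Screened from lowest to highest concentration, compounds were pinned into TbPYK/substrate mixtures, and ADP (130 uM final) was added. Plates sat at room temperature for 45 min prior to Kinase-Glo Plus detection by luminescence.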
HCMV inh = blocks human cytomegalovirus replication | HFF cells, HCMV-luciferase reporter, 72 h; hits give low values | 410,000 tested, 4.5% active | activity change, negative = inhibition, % at 57.5 µM | AID 1259415; in the data active means activity change below about -60%; inconclusive means no clear call, values can overlap the other calls; inactive means above about -39%
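Luciferase read-out from HCMV-luciferase-infected HFFs (MOI 1 PFU/cell) 72 h post infection at 37C; compounds added after 16 h cell attachment; activity normalized between buffer-only basal and Salinomycin (10uM) inhibitor controls.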
FMDV antiviral = blocks foot and mouth disease virus. Potency, µM (doses to about 57.9 µM), for inactives: at the top dose activity change, negative = inhibition, usual class: inhibitors. 410,000 tested, 1.2% active. AID 1159524. FMDV antiviral cell-based qHTS; calls by dose curve; tested in HEK293T cells; further: read-out not given here; potency means the concentration at half of the fitted maximal effect; nearly all actives have a fitted effect of over 45% in size
Giardia FBPA inh = Giardia lamblia aldolase inhibition; A8B2U2; purified Giardia FBPA; Potency, µM (titrated, usually from 59.6 µM), for inactives: at the top dose activity, negative = inhibition, actives largely listed as inhibitors; 290,000 tested, 0.71% active; AID 2451; further: potency means the concentration at half of the fitted maximal effect; nearly all actives have a fitted effect of over 55% in size
Target sequence (A8B2U2 whole entry, looked up): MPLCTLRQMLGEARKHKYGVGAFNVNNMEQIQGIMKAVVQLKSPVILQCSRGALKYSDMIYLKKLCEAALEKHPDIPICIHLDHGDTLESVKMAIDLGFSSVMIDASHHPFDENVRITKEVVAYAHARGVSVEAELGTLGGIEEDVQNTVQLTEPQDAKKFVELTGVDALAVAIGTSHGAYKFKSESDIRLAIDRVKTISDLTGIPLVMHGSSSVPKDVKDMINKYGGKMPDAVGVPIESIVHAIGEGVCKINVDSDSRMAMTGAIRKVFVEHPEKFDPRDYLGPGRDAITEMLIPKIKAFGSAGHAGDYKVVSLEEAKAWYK
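Giardia FBPA (40 nM reagent) was preincubated 10 min at RT with compound (up to 57.5 uM final), then substrate plus GAPDH/TPI/NAD/arsenate coupling system with diaphorase/resazurin was added; resorufin fluorescence (525/598 nm) was read after 20 min.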
RE007 growth inh = less growth of the S. pombe RE007 Vpr strain; 360,000 tested, 0.21% active; S. pombe RE007 Vpr strain, BacTiter-Glo ATP luminescence, 24 h; AID 651644; Potency, µM (titrated, usually from 92.2 µM), for inactives: top-dose activity change, negative = less growth, hits mostly inhibitors; active means well fitted falling curve with a large enough effect; inconclusive means small, poorly fitted or top-dose-only effect; inactive means no such curve, though single readings can be large or run the other way; further: potency means the concentration at half of the fitted maximal effect; nearly all actives have a fitted effect of over 50% in size
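Fission yeast strain RE007, carrying one chromosomally integrated HIV-1 vpr copy, was seeded at OD 0.01 in PMG+AL medium with 23 nL pinned compound. After 24 h at 30 °C and 99% humidity, viability was read by BacTiter-Glo luminescence.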
Sm TGR block = blocks Schistosoma mansoni thioredoxin glutathione reductase | purified TGR, DTNB reduction, TNB absorbance 405 nm | Q962Y6 | Potency, µM (doses to about 114 µM), for inactives: at the top dose activity change, negative = inhibition, usual class: inhibitors | 360,000 tested, 3% active; further: potency means the concentration at half of the fitted maximal effect; nearly all actives have a fitted effect of over 60% in size
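First, TGR (20 nM dispensed) and NADPH were mixed with compound. Second, a 15 min room-temperature incubation followed. Third, further NADPH and then DTNB were added to start the reaction. Finally, TNB absorbance was monitored kinetically.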
* hit, by the source's call; ? = inconclusive; . = no result shown; ! = a repeat was not active; [ ] = another dose, or the depositor's remark. Sampled rows, rich in hits. Any-hit rate of the full collection: about 7.7%. Unless noted, the call rests on the fitted dose curve; in most records, active means well fitted curve in the direction sought with a large enough effect; inconclusive means small, poorly fitted or top-dose-only effect, or another doubt; inactive means no such curve, though single readings can be large; an effect the other way counts as inactive or inconclusive. On the % scale 0 is the no-effect control and ±100 the full control effect.

SMILES	Tb PYK inh	HCMV inh	FMDV antiviral	Giardia FBPA inh	RE007 growth inh	Sm TGR block
CCN(CC)C(=O)c1ccc2c(c1)N(Cc1ccc(C(F)(F)F)cc1)C(=O)c1ccccc1S2	1.9%	-12.6	?	.	.	2.7%
CC(C)(C)c1ccc(-c2cc(-c3ccccc3O)[nH]n2)cc1	-3.1%	-95.4*	-46.8%	-1.8%	?	-20.9%
O=C(CCl)N1CCN2C(=O)c3ccccc3C12c1ccc(Cl)cc1 (stereo unspecified)	-2.0%	-114.6*	10µM*	-4.5%	-18.7%	2.51µM*
CS(=O)(=O)c1ccc(Cl)c(NC(=O)CSc2nncn2-c2ccccc2)c1	-1.7%	18.2	-25.3%	.	0.4%	5.7%
CC1(C)CC(=O)C2=C(C1)NC(SCC(=O)Nc1ccccc1)=C(C#N)C21CCCCC1	-8.7%	-27.0	28.2µM*	-8.9%	-10.8%	19.8%[11.4 µM]
Cc1ccc(C)c(NC(=O)CN2C(=O)c3cccnc3Oc3ccc(C)cc32)c1	2.5%[15.4 µM]	0.0	-8.3%	.	.	-16.0%
Cc1noc(C)c1S(=O)(=O)N(CC(=O)NCc1ccccc1Cl)c1ccc(C(C)C)cc1	1.9%	-62.0*	-22.8%	.	.	0.4%
Cc1ccc(-n2nnc3c(sc4nc(C)c(C)cc43)c2=O)cc1Cl	-7.0%	-27.0	12.6%	.	.	-1.9%
CCCC[C@]12Cc3ccccc3C(O1)c1c(cc(-c3ccccc3)oc1=O)O2	.	.	.	2µM*	.	3.16µM*
CCOc1ccc(N(CC(=O)Nc2ccc3c(c2)OCCO3)S(=O)(=O)c2c(C)noc2C)cc1	-5.2%	-20.9	-11.9%	-8.3%	-0.9%	15.4%
CC1=CC(C#N)(C#N)C(C#N)(C#N)C(c2ccccc2)N1 (stereo unspecified)	.	.	.	?	.	22.4µM*
Cc1ccc2occ(C(c3nnnn3C3CCCC3)N3CCN(C(=O)c4ccco4)CC3)c(=O)c2c1 (stereo unspecified)	-2.3%	-27.9	.	-0.3%	14.0%	17.8µM*
Fc1cnc(N2CCN(c3ccccc3)CC2)nc1N1CCN(c2ccccc2)CC1	6.3%	?	20µM*	-8.4%	-8.8%	5.6%
Cn1nc(CC(=O)NCc2ccc(C(F)(F)F)cc2)c2ccccc2c1=O	2.6%	21.4	15.8µM*	0.9%	5.0%	7.6%
Cc1cc(NC(=O)CSc2nc(Cc3ccccc3)c(C)[nH]2)no1	-7.2%	4.1	5.0%	-15.4%	10.9%	35.5µM*
CCc1ccc(OCCn2c(C3CC(=O)N(Cc4ccc(F)cc4)C3)nc3ccccc32)cc1 (stereo unspecified)	0.5%	-105.2*	-40.7%	.	.	2.8%
COc1ccc2ccccc2c1CN1CCC2(CCC(CNC(=O)c3ccccc3)O2)CC1 (stereo unspecified)	.	.	-18.0%	.	.	.
CC1(C)COC(c2ccc(F)c([N+](=O)[O-])c2)=N1	0.9%	-31.5	?	-7.9%	-3.6%	50.1µM*
Cc1oc2ncn(C)c(=O)c2c1C(=O)NCCCN1CCCC(C)C1 (stereo unspecified)	-4.4%	5.6	3.2%	.	.	-0.3%
O=C1CC=C2C3CC4N(CCC45c4cc(O)c(O)cc4N1C25)CC3=CCBr (stereo unspecified)	2.82µM*	-21.9	-19.2%	.	-5.4%	.
O=C(Cn1c2ccccc2c(=O)c2ccccc21)N/N=C/c1cc([N+](=O)[O-])ccc1N1CCCCCC1	5.1%	-73.0*	0.9%	5.1%	17.4%	-9.8%
CC1=NNC(=O)/C1=C\c1cn(-c2ccccc2)nc1-c1ccccc1	-11.2%	-100.0*	8.91µM*	-4.5%	-2.0%	.
Cc1ccsc1/C=N/Nc1ccc(C(=O)O)cc1	-15.1%	-28.3	8.91µM*	-6.9%	-7.1%	-12.7%
COc1cc(=O)n2c(c1C(=O)NCc1ccco1)CCN(C(=O)c1ccccc1-c1ncc[nH]1)CC2	.	.	0.2%	.	.	.
Cc1cc(C)n(-c2ccc(C(=O)Nc3ccc(S(=O)(=O)N(C)C)cc3)cc2)n1	-8.9%	-97.2*	?	2.9%	-8.8%	-3.9%
SMILES	Tb PYK inh	HCMV inh	FMDV antiviral	Giardia FBPA inh	RE007 growth inh	Sm TGR block
O=C(OCc1nnc(-c2ccc([N+](=O)[O-])cc2)o1)c1ccc(F)c(S(=O)(=O)N2CCOCC2)c1	6.6%	-67.1*	-12.6%	.	15.1%	0.0%
COc1ccc2nc(NC(=O)c3nc(S(=O)(=O)Cc4ccccc4F)ncc3Cl)sc2c1	4.5%	-87.8*	?	.	.	-12.1%
CN(C)C1C(=O)C(C(N)=O)=C(O)C2(O)C(=O)C3=C(O)c4c(O)cccc4C(C)(O)C3C(O)C12 (stereo unspecified)	-21.0%	53.2	-15.7%	?	3.9%[18.4 µM]	31.6µM*
c1cc[n+](CCCC[n+]2ccccc2)cc1	-2.4%	3.2	-13.4%	-6.8%	12.2%	16.6%
O=C(Nc1cccc([N+](=O)[O-])c1)c1ccncc1	-2.3%	22.7	-0.8%	0.4%	-7.5%	-0.9%
CC(C)n1cnc2c(NCc3ccc(S(N)(=O)=O)cc3)nc(NCc3ccc(S(N)(=O)=O)cc3)nc21	-8.4%	11.1	-12.6%	-8.9%	-17.2%	28.6%
O=C(N/N=C/c1ccc(-c2cccc(C(F)(F)F)c2)o1)c1cccc(F)c1	-3.5%	?	-16.3%	8.6%	-26.2%	-19.5%
Cn1nc(C(=O)NC2CCCC2)c2ccccc2c1=O	-8.2%	50.0	-4.2%	.	-4.2%	-0.8%
CCc1ccccc1NC(=O)CCc1c(C)nn(-c2ccc(N3CCOCC3)nn2)c1C	-0.3%	-61.7*!	-18.8%	-5.6%	3.4%	3.1%
Cc1ccc(N/C(N)=N/c2nc(CSc3ccccn3)cc(=O)[nH]2)c(C)c1	-20.6%	-68.5*	?	-11.9%	-2.3%	0.0%
C[C@@H](CNC1CCCCC1)OC(=O)c1ccccc1	5.1%[33.2 µM]	.	.	1.3%[21.7 µM]	.	.
ClC1=C(Cl)[C@]2(Cl)[C@@H]3[C@@H]4C[C@@H]([C@H]5O[C@@H]45)[C@@H]3[C@@]1(Cl)C2(Cl)Cl	4.4%[157 µM]	.	.	.	.	.
CCOc1ccccc1NC(=O)CN(c1ccc(C)cc1)S(=O)(=O)c1c(C)noc1C	0.9%	-9.1	?	-6.7%	2.6%	8.9%
O=C(NCCc1ccccc1)c1csc(C(O)Cc2ccc(F)cc2)n1 (stereo unspecified)	.	6.8	.	.	.	.
COc1ccccc1CCn1cnc(-c2ccc(F)cc2F)c1CC(C)C	.	-84.3*	.	.	.	.
O=[N+]([O-])c1ccccc1-c1cc(-c2ccccc2Br)no1	.	71.1	.	.	.	.
CCc1ccc(NC(=O)CSc2nc(-c3ccccc3)no2)cc1	-3.8%	30.0	27.5%	.	.	11.2%
O=C(c1ccco1)N1CCC(c2nc3c(nnn3Cc3ccccc3Cl)c(=O)[nH]2)CC1	-7.2%	-12.4	39.7%	2.0%	6.0%	0.4%
COC(=O)CCCC1=CC2=CC(=O)C(C)(OC(=O)c3cccs3)C(=O)C2=CN1Cc1ccccc1 (stereo unspecified)	1.3%	-3.6	0.0%	?	-13.8%	-3.0%
Cc1cc2nc(-c3cc(NC(=O)c4cc5ccccc5o4)ccc3Cl)oc2cc1C	3.9%	18.9	20.0%	.	.	-1.0%
Cc1ccc(F)c(NC(=O)Nc2ccc3snnc3c2)c1	-5.8%	-105.9*	12.9%	.	.	23.2%
CCOC(=O)c1nc(NNC(=O)c2ccc([N+](=O)[O-])cc2)sc1C	-21.1%	-96.6*	-1.9%	19.0%	9.4%	?
